We go through 37 molecules from ChEMBL document CHEMBL3433997, “St. Jude Leishmania screening dataset” (2016).

Assay type in all cases: functional
Assay [1] has as its target Solute carrier family 2, facilitated glucose transporter member 1 (Homo sapiens) (UniProt P11166). Description: ST_JUDE_LEISH: Cytotoxicity at 2uM final concentration against transgenic Leishmania Mexicana promastigotes LmGLUT1 that are glucose transport deficient and complemented with the human glucose transporter GLUT1. Activity is measured by DNA content using SYBR green in vitro.

The target in assay [2] is Hexose transporter 1 (Plasmodium falciparum) (UniProt O97467). Briefly: ST_JUDE_LEISH: Cytotoxicity at 2uM final concentration against transgenic Leishmania Mexicana promastigotes LmPfHT that are glucose transport deficient and complemented with the Plasmodium falciparum hexose transporter. Activity is measured by DNA content using SYBR green in vitro.
For assay [3], the target named is Glucose transporter (Leishmania mexicana) (UniProt O61059). Briefly: ST_JUDE_LEISH: Cytotoxicity at 2uM final concentration against transgenic Leishmania Mexicana promastigotes LmGT2 that are glucose transport deficient and complemented with the L. Mexicana glucose transporter 2. Activity is measured by DNA content using SYBR green in vitro.

Chain of Solute carrier family 2, facilitated glucose transporter member 1 (Homo sapiens) (P11166 whole entry): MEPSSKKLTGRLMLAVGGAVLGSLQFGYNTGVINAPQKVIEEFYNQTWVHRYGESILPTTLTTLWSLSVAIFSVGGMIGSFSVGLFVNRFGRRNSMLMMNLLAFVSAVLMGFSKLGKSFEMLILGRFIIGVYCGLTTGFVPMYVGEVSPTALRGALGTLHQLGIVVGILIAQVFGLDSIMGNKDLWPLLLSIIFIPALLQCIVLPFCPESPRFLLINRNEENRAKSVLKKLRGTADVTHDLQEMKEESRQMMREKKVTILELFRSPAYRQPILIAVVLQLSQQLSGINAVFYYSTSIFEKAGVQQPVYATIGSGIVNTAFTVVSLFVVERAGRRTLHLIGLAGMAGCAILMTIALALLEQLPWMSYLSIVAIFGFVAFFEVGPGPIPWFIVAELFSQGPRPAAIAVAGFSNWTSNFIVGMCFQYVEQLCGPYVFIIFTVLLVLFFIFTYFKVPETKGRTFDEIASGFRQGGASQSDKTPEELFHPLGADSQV

For the molecule `Nc1ncc(OC2CCCCC2)c(N)n1`, the inhibition in assay [1] is -1.08%; in assay [2], 0.87%; in assay [3] it was -1.09%.
Taken in the same sequence, the figures for `N=C(N)NN=Cc1ccccc1OCc1ccccc1Cl` were -0.49%, 2.44% and 0.38%.
Taken in the same sequence, the figures for `N=C(N)c1ccc(NC(=O)Cc2nc3cc(C(=N)N)ccc3[nH]2)cc1` were -0.77%, -0.09% and -0.08%.
On to `CCNc1cc(CCCC(=O)OCC)nc(Nc2ccc(C)cc2)n1`, for which the inhibition in assay [1] was determined as 10.3%; in assay [2], 13%; in assay [3], 10.3%.
With `Cc1nc(-c2nc(NCc3ccncc3)ncc2-c2ccsc2)sc1C`, the inhibition was -1.32% in assay [1], -0.89% in assay [2] and 0.31% in assay [3].
Taken in the same sequence, the figures for `COc1ccc2ncc(F)c(CCN3C4CCC3CC(NCc3ccc5c(c3)OCCO5)C4)c2n1` (stereo unspecified) were 59.9%, 71.9% and 79.2%.
Regarding `Cc1cc(-c2ccc(NC(=O)c3coc4ccc(N5CC(C)N(C)C(C)C5)cc34)cc2C)cc(C)n1` (stereo unspecified), the results for the inhibition in assay [1], in assay [2] and in assay [3] were 2.55%, 3.78% and 1.55%, respectively.
For `O=C(Nc1cccc(Cl)c1Cl)NC1CCN(Cc2cccc(O)c2)CC1`, the inhibition in assay [1] stood at 3.63%; in assay [2], 2.13%; in assay [3], 2.32%.
Turning to `O=C(Nc1cccc(CN2CCN(Cc3ccc(O)cc3)CC2)c1)c1ccc(-c2ccccc2)cc1`, the results for the inhibition in assay [1], in assay [2] and in assay [3] were 4.37%, 2.25% and -3.36%, respectively.
Turning to `c1ccc2[nH]c(-c3ccc(-c4ccc(CNCCc5ccncc5)cc4)s3)nc2c1`, the inhibition in assay [1] came to 8.39%; in assay [2], 5.02%; in assay [3] it was 2.3%.
Take `COc1cc2nc(N3CCC(CNC(=O)c4ccc(-c5ccc(C(=O)N(C)C)cc5O)cc4)CC3)nc(N)c2cc1OC`: the inhibition in assay [1] was 0.58%; in assay [2] it was 1.14%; in assay [3] it was -1.24%.
Taken in the same sequence, the figures for `CC(C)CNCc1ccc(-c2cccc(CN(C(=O)NCCc3ccccc3)C3CCN(Cc4ccccc4)CC3)c2)cc1` were 9.24%, 11% and 8.02%.
In the case of `COc1ccc2nccc([C@@H](O)CN3CCC(NCc4cc5cc(C)ccc5s4)CC3)c2c1`, the inhibition came out at 31.5% in assay [1], 46% in assay [2] and 21.9% in assay [3].
`O=C(NC1CCN(Cc2ccccc2)CC1)c1cc(-c2ccncc2)c(-c2ccc(Cl)c(O)c2)o1`: the inhibition in assay [1] is 2.8%; in assay [2], 1.63%; in assay [3] it was 0.77%.
Turning to `CC(=O)Nc1cccc(C(=O)Nc2cccc(-c3ccc(-c4nc5cccc(C)c5[nH]4)s3)c2)c1`, the values for the inhibition in assay [1], in assay [2] and in assay [3] were 3.54%, 1.14% and 0.43%, respectively.
Take `CN1CCN(CCCN(Cc2ccc(-c3cccc(CNC4CCCC4)c3)cc2)C(=O)/C=C/c2ccccc2)CC1`: the inhibition in assay [1] was determined as 10.2%; in assay [2] it was 9.42%; in assay [3] it was 6.94%.
Taken in the same sequence, the figures for `CCCC(C)NC(=O)c1cnn(-c2ccc(C(C)(C)C)cc2)c1OCc1ccc(Br)cc1` (stereo unspecified) were 4.76%, 6.02% and 5.11%.
As for `COc1cc(F)c2ncc(Cl)c(CCN3CCC(NCc4cc5c(cn4)OCCO5)CC3)c2c1`, the inhibition in assay [1] came to 28.4%; in assay [2], 41.5%; in assay [3], 55.4%.
With `CCc1ccc(CN(Cc2ccc(C)cc2)Cc2ccc(NC(C)=O)cc2)cc1`, the values for the inhibition in assay [1], in assay [2] and in assay [3] were 2.72%, 3.95% and 2.91%, respectively.
As for `Cc1nc(N)nc(N)c1-c1cc(Cl)c(Cl)c(Cl)c1`, the inhibition in assay [1] worked out at 0.4%; in assay [2] it was 0.89%; in assay [3], 1.22%.
Take `O=C(c1cccc(-c2noc(C(F)(F)F)n2)c1)N1CCN(c2nsc3ccccc23)CC1`: the figures for the inhibition in assay [1], in assay [2] and in assay [3] were -0.16%, -1.92% and -1.66%, respectively.
In the case of `O=C(Nc1cccc(-c2cccc(-c3nc4cc(C(F)(F)F)ccc4[nH]3)c2)c1)c1ccncc1`, the inhibition came out at 5.04% in assay [1], 7.47% in assay [2] and 2.56% in assay [3].
On to `COc1ccccc1N=C1SC(=Cc2cn(CC(=O)N3CCCc4ccccc43)c3ccccc23)C(=O)N1C1CCCCC1`, for which the inhibition is 2.84% in assay [1], 0.47% in assay [2] and -1.37% in assay [3].
As to `Cc1nc(N)nc(N)c1OCCCCOc1ccccc1`, the inhibition in assay [1] came out at 3.87%; in assay [2] it was 2.98%; in assay [3], 2.4%.
Consider `COc1ccccc1N1CCN(Cc2cc(C(C)C)c(C)cc2O)CC1`, for which the inhibition in assay [1] was 3.59%; in assay [2], 6.3%; in assay [3] it was 0.93%.
Taken in the same sequence, the figures for `CC(C)(C)c1ccc(CN2CCC(CNC(=O)c3cc(-c4cccc(C(F)(F)F)c4)cs3)C2)cc1` (stereo unspecified) were -1.18%, -0.44% and -5.97%.
With `O=C(Nc1cccc(C(F)(F)F)c1)c1ccc(S(=O)(=O)NCC2CCCN2CC2CCCCC2)cc1` (stereo unspecified), the inhibition was 1.8% in assay [1], 3.93% in assay [2] and -0.18% in assay [3].
Regarding `OCc1c(Cl)cc(Cl)cc1CNCCCNc1nc2ccccc2[nH]1`, the inhibition in assay [1] came to 5.72%; in assay [2], 6.27%; in assay [3] it was 1.01%.
For the molecule `COc1cccc2[nH]c(NCCCNCc3cc(Br)cc(Br)c3)nc12`, the inhibition worked out at 3.51% in assay [1], 1.26% in assay [2] and 2.63% in assay [3].
In the case of `Cc1cc(N2CCN(CC3CCN(C)CC3)CC2)nc(Nc2ccc(Cl)cc2)n1`, the inhibition in assay [1] amounted to 0.56%; in assay [2] it was 0.64%; in assay [3], 2.21%.
Taken in the same sequence, the figures for `Cc1ccc(Cc2cccc3nc(N)nc(N)c23)cc1` were 1.2%, 0.71% and -0.6%.
Turning to `COc1ccc2nccc([C@@H](O)CN3CCC(NC(=O)C(c4cc5ccccc5o4)N4CCN(c5ccc(F)cc5)CC4)CC3)c2c1` (stereo partly specified), the inhibition was determined as 2.59% in assay [1], 1.79% in assay [2] and 0.13% in assay [3].
Take `c1ccc(CN2CCC(NCc3ccccc3-c3cccc(CNC4CCCC4)c3)CC2)cc1`: the inhibition in assay [1] amounted to 6.21%; in assay [2], 2.62%; in assay [3] it was 7.14%.
As to `N#Cc1cccc(C(=O)NC2CCN(CCCCCNC(=O)/C=C/c3ccc(Cl)c(Cl)c3)CC2)c1`, the values for the inhibition in assay [1], in assay [2] and in assay [3] were 5.7%, 5.26% and 7.61%, respectively.
On to `Cc1ccc(CN(Cc2ccc(C(=O)N(C)C)cc2)Cc2ccc3c(c2)OCCO3)cc1C`, for which the inhibition in assay [1] was 0.09%; in assay [2] it was 0.35%; in assay [3] it was 0.35%.
For the molecule `COc1cc2ccccc2c(CON2C(=N)N=C(N)NC2(C)C)c1OC`, the figures for the inhibition in assay [1], in assay [2] and in assay [3] were 2.53%, 2.15% and 1.62%, respectively.
For `NC(Cc1cccc(I)c1)C(=O)NCC1CCCO1` (stereo unspecified), the inhibition in assay [1] was determined as 1.94%; in assay [2], 0.37%; in assay [3], 0.96%.

For orientation: inhibition means the change of the read-out against control, counted positive when it falls.
